Assay outcomes from PubChem.
Hits are enriched below; roughly 5.4% of the tested compounds scored in any of these assays.
Sm TGR block: S. mansoni TGR enzyme inhibition; Potency, µM (top dose mostly 114 µM), without a hit: at the top dose activity change, negative = inhibition, usual class: inhibitors; hit rate 3% among 360,000; purified TGR, DTNB reduction, TNB absorbance 405 nm; Q962Y6; active = well fitted inhibition curve with a large enough effect; inconclusive = small, poorly fitted or top-dose-only effect; inactive = no such curve, though single readings can be large or run the other way; note: nearly all actives have a fitted effect of over 60% in size
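First, TGR (20 nM dispensed) and NADPH were mixed with compound. Second, a 15 min room-temperature incubation followed. Third, further NADPH and then DTNB were added to start the reaction. Finally, TNB absorbance was monitored kinetically.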
Vaccinia Venus: vaccinia inhibition (Venus reporter); Vaccinia virus Venus reporter expression, fluorescence; Potency, µM (series often up to 36.5 µM), inactives show at the highest dose activity change, negative = inhibition, usual class: inhibitors; hit rate 0.46% among 330,000; AID 720580; calls by dose curve; tested in A549 cells; note: nearly all actives have a fitted effect of over 30% in size
FMDV antiviral: blocks foot and mouth disease virus; FMDV antiviral cell-based qHTS; Potency, µM (top dose mostly 57.9 µM), for the others: at the top dose activity change, negative = inhibition, most hits filed as inhibitors; hit rate 1.2% among 410,000; calls by dose curve; tested in HEK293T cells; note: read-out not given here; nearly all actives have a fitted effect of over 45% in size
Vaccinia mCherry: vaccinia inhibition (mCherry reporter); Vaccinia virus mCherry reporter infection, fluorescence; Potency, µM (highest dose often 36.5 µM), inactives show at the highest dose activity change, negative = inhibition, actives largely listed as inhibitors; hit rate 0.63% among 310,000; AID 720579; calls by dose curve; tested in A549 cells; note: nearly all actives have a fitted effect of over 35% in size
MARV entry inh: blocks Marburg virus binding to or entry into cells; Marburg virus pseudotyped entry inhibition, cell reporter; Potency, µM (series often up to 37.8 µM), for inactives: at the top dose activity change, negative = inhibition, hits mostly inhibitors; hit rate 1.8% among 300,000; calls by dose curve; tested in HEK293 cells
LASV entry inh: inhibitors of Lassa virus binding or cell entry; hit rate 1.2% among 300,000; Potency, µM (top dose mostly 37.9 µM), for inactives: at the top dose activity change, negative = inhibition, hits mostly inhibitors; Lassa virus pseudotype entry inhibition, cell reporter; calls by dose curve; tested in HEK293 cells; note: nearly all actives have a fitted effect of over 50% in size
The depositor's hits bear a star; i = inactive; u = inconclusive; x = no result given; ! = not confirmed by another sample; [ ] = dose if it differs, or a comment. % is set by controls: 0 for no effect and ±100 for the full control effect; potency is the fitted concentration of half-maximal effect.

SMILES	Sm TGR block	Vaccinia Venus	FMDV antiviral	Vaccinia mCherry	MARV entry inh	LASV entry inh
CC(O)(COc1ccccc1)c1ccc2c(c1)CN(Cc1cccn1-c1ccccn1)CCO2 (configuration not stated)	x	-1%	-13%	-13%	x	x
CN1CCN(Cc2nc3ccccc3c(=O)n2CC#N)CC1	5%	x	-9%	x	x	x
Cc1c(CNCCc2ccc(Cl)cc2)c(C(=O)O)c(C)n1-c1ccccc1	11µM*	-2%	2%	-13%	9%	1%
O=C1C(Cl)=CC(=Nc2ccc(O)cc2)C=C1Cl	0.89µM*	x	21%	x	x	x
c1ccc2sc(-c3cc4c(c(OC5CCOC5)c3)OCCN(Cc3cccn3-c3nccs3)C4)nc2c1 (configuration not stated)	x	-5%	-7%	-12%	x	x
O=C(c1ccc(Br)cc1)C(CN1CCOCC1)c1ccccc1 (configuration not stated)	3.5µM*	-19%	18µM*	i	u	u
CC(C)Sc1ncc(Cl)c(C(=O)Nc2ccc(S(=O)(=O)N3CCCCC3C)cc2)n1 (configuration not stated)	-4%	-10%	-16%	-16%	u	u
O=C(NC(=S)Nc1ccc(Br)cn1)c1cccnc1	14%	10%	48%	4%	5%[46.1 µM]	-2%[46.1 µM]
CCN(CC(=O)Nc1ccc(C(C)=O)cc1)CC(=O)Nc1ccccc1C(F)(F)F	32µM*	3%	1%	2%	1%[46.1 µM]	-6%
COc1cccc(C(=O)Nc2nc(-c3nnn(-c4cccc(Cl)c4C)c3C)ns2)c1	10%	-18%	-19%	-21%	x	3%[46.1 µM]
CC(C)CCn1c(N)c(S(=O)(=O)c2cccs2)c2nc3ccccc3nc21	5%	u	21%	u	15µM*	39%[14.3 µM]
Cc1ccc2occ(-c3cc(-c4ccc(F)cc4)nc4c3COc3ccc(F)cc3-4)c(=O)c2c1	-11%	5%	-16%	-1%	u	0%[46.1 µM]
COC(=O)CC=C[C@@H](C)[C@H](OC)c1cc(OC)ccc1Br	x	x	x	x	3%[14.2 µM]	x
CCc1cc2c(nc1CC)CCN(CCC(C)=NO[C@@H](C)CN1CCCc3nc(C)c(C)cc31)C2	x	x	x	x	-24%[14.2 µM]	x
CC(CN1CCN(CC(C)C(=O)c2ccccc2)CC1)C(=O)c1ccccc1 (configuration not stated)	x	-14%	-6%	-13%	1%	u
COc1ccc(CC2NCC(O)C2OC(C)=O)cc1 (configuration not stated)	x	0.11µM*	u	0.0089µM*	x	x
CCOP(=O)(OCC)/C(C#N)=C/c1ccc([N+](=O)[O-])cc1	-34%	4%	-8%	-15%	-2%[46.1 µM]	0%[46.1 µM]
Cc1cccc(C(=O)N2CCC(=O)N(C(COCc3cccc(Cl)c3)Cc3ccccc3)CC2)c1 (configuration not stated)	-5%	-26%	47%	-24%	-8%	8.2µM*
Cn1c(CN2CCCCC2)nc2cc(NC(=O)c3ccc(Cl)cc3)ccc21	2%	-24%	18µM*!	u	21µM*	19%[46.1 µM]
COc1cc(/C=C2\CCC/C(=C\c3ccc(O)c(OC)c3)C2=O)ccc1O	u	u	u	6.3µM*	u	u
Cc1cnc(NC(=O)C2COc3ccccc3O2)s1 (configuration not stated)	1%	-10%	-64%	x	7.9µM*	u
Cc1ccccc1C(=O)NCc1nc2cccnc2n1Cc1ccccc1	4%	-6%	1%	-8%	x	14%[46.1 µM]
COc1ccc(NC(=O)C2Cc3c(-c4ccncc4)ccnc3O2)cc1OC (configuration not stated)	x	-15%	-18%	8%	x	x
CN1CCN(C(=O)Cn2c(-c3cccs3)cc3ccccc32)CC1	7%	-10%	-3%	-9%	x	u
O=C(CSc1nnc(-c2ccccc2Cl)o1)N1CCCC1	-3%	19%	40%	14%	u	2.8µM*
COC(=O)c1sccc1S(=O)(=O)N1CCN(c2cc(Cl)ccc2C)CC1	0%	2%	-17%	-8%	x	-11%[46.1 µM]
Cc1ccc(C(=O)N/N=C/c2ccc(-c3ccc(Br)cc3[N+](=O)[O-])o2)o1	50µM*	-7%	-14%	-14%	-16%	-7%
COc1ccc(CN(CCN(C)C)c2ccccn2)cc1	0%	-6%	-3%	-13%	16µM*!	-15%
